# Rows were chosen to be rich in hits. Some 15% of all compounds tested hit in one or more screens of this group.
# SARS PLP yeast – inhibitors of SARS-CoV papain-like protease in yeast | hit rate 0.19% among 330,000 | Potency, µM (highest dose often 32.9 µM), without a hit: at the highest dose activity, positive = growth rescue, usual class: activators | S. cerevisiae expressing SARS-CoV PLpro, growth rescue; calls by dose curve; further: potency means the concentration at half of the fitted maximal effect; 0% is about no effect; nearly all actives have a fitted effect of over 55% in size
# Sm TGR block – inhibitors of Schistosoma mansoni thioredoxin glutathione reductase. Q962Y6. purified TGR, DTNB reduction, TNB absorbance 405 nm. Potency, µM (top dose mostly 114 µM), without a hit: at the highest dose activity change, negative = inhibition, hits mostly inhibitors. hit rate 3% among 360,000. AID 485364; further: potency means the concentration at half of the fitted maximal effect; on the % scale 0 is the no-effect control and ±100 the full control effect; nearly all actives have a fitted effect of over 60% in size
#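 First, TGR (20 nM dispensed) and NADPH were mixed with compound. Second, a 15 min room-temperature incubation followed. Third, further NADPH and then DTNB were added to start the reaction. Finally, TNB absorbance was monitored kinetically.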
# Pf growth 48h – P. falciparum growth inhibition at 48 hours (one generation); P. falciparum luciferase growth in erythrocytes, 48 h; hit rate 5.9% among 310,000; Potency, µM (series often up to 28.7 µM), inactives show at the highest dose activity change, negative = inhibition, most hits filed as inhibitors; further: potency means the concentration at half of the fitted maximal effect; on the % scale 0 is the no-effect control and ±100 the full control effect
#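 Parasite viability was followed by luminescence of a genomically integrated firefly luciferase. Cultures held 0.1% parasitemia at 2% hematocrit (final), incubated under 5% CO2 at 37 C.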
# Pf growth 96h – inhibits malaria parasite growth, 96 h | P. falciparum luciferase reporter growth, 96 h | Potency, µM (series often up to 28.7 µM), for inactives: at the highest dose activity change, negative = inhibition, most hits filed as inhibitors | hit rate 6.9% among 320,000 | AID 504834; further: potency means the concentration at half of the fitted maximal effect; on the % scale 0 is the no-effect control and ±100 the full control effect
#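 Two-generation exposure (96 h) targets delayed-death phenotype. Reporter parasites carrying integrated firefly luciferase, in red cells at 2% hematocrit and 0.05% parasitemia final, kept at 37 C, 5% CO2; luminescence loss indicates inhibition.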
# HCMV inh – human cytomegalovirus inhibition. HFF cells, HCMV-luciferase reporter, 72 h; hits give low values. activity change, negative = inhibition, % at 57.5 µM. hit rate 4.5% among 410,000; in the data active means activity change below about -60%; inconclusive means no clear call, values can overlap the other calls; inactive means above about -39%; further: on the % scale 0 is the no-effect control and ±100 the full control effect
#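 Steps: HFFs plated, 16 h 37C; compounds added; HCMV-luciferase added to MOI 1 PFU/cell; 72 h 37C; OneGlo reagent, 5 min room temperature; luminescence read, normalized to controls.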
# HCV inh – blocks hepatitis C virus | AID 651820 | Huh7.5.1 HCVcc-Cre infection, luciferase reporter, 44 h | Potency, µM (titrated, usually from 41.8 µM), for the others: at the top dose activity change, negative = inhibition, actives largely listed as inhibitors | hit rate 3.4% among 340,000; further: potency means the concentration at half of the fitted maximal effect; on the % scale 0 is the no-effect control and ±100 the full control effect
#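 After 44 h co-culture of compound, cells and HCVcc-Cre (~0.5 moi), substrate is added for 15 min at room temperature and luciferase measured over 15 sec. Cells were seeded at 1,000/well and pre-cultured 4 h.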
# * = called active by the depositor; u = inconclusive; x = not tested or not shown; [ ] = dose if it differs, or a comment. Unless noted, the call rests on the fitted dose curve; in most records, active means well fitted curve in the direction sought with a large enough effect; inconclusive means small, poorly fitted or top-dose-only effect, or another doubt; inactive means no such curve, though single readings can be large; an effect the other way counts as inactive or inconclusive.
SMILES,SARS PLP yeast,Sm TGR block,Pf growth 48h,Pf growth 96h,HCMV inh,HCV inh
O=[N+]([O-])c1ccccc1Oc1cnc2ccccc2n1,0%,-6%,3%,-4%,33,-5%
O=C(NCc1ccccc1)C(c1cccnc1)N(C(=O)c1csnn1)c1ccccc1 (configuration not stated),-4%,-12%,3%,12%,-9,10%
CCOC(=O)[C@]12CCCC=C1N(Cc1ccccc1)C(=O)[C@H](CC(=O)N1CCCCCC1)C2,x,x,x,x,-16,x
COc1ccc(NC(=O)/C(Cl)=C(/Cl)S(=O)(=O)Cc2ccc(C)cc2)cn1,-34%,2.5µM*,x,u,x,2.5µM*
O=C(CSc1nc(NS(=O)(=O)c2ccccc2)cc(=O)[nH]1)Nc1ccccc1Cl,-1%,-5%,2%,u,-17,u
COc1ccc([C@H]2CC(=O)C=C(c3cccc4c3Oc3ccccc3S4)C2)cc1OC,5%,4%,u,u,56,13µM*
O=C(COC(=O)/C=C/c1cccc(C(F)(F)F)c1)NC(=O)NCc1ccco1,0%,x,x,x,0,u
Cc1ccc(C(C)C)cc1OCC(=O)Nc1nnc(C2CC2)s1,-2%,x,x,x,-84*,-23%
CNc1ccc(C(=O)OCC(=O)Nc2ccnn2C(C)C)cc1[N+](=O)[O-],2%,-8%,u,u,-5,9%
Cc1cccc(NC(=O)C2CCCN(S(=O)(=O)c3c(C)n[nH]c3C)C2)c1 (configuration not stated),x,15%,x,x,37,x
O=C(NCc1ccc2[nH]c3c(c2c1)CCCC3)c1ccc(S(=O)(=O)N2CCCCC2)cc1,2%,1%,u,10µM*,-78*,u
COc1ccc(S(=O)(=O)N2CCCCC2c2cc(C(=O)NCc3ccccc3)no2)cc1 (configuration not stated),x,x,x,x,-62*,x
Cc1ccccc1Nc1nc(N)nc(CSc2nnc(-c3ccccc3)n2C)n1,-2%,-4%,u,13µM*,u,20%
COc1ccc(C2C(C#N)=C(C)NC3=C2S(=O)(=O)c2ccccc23)cc1 (configuration not stated),-12%,10%,u,-22%,-108*,13%
COC(=O)c1cc2sc(Cl)cc2n1Cc1nc(-c2cccc(C)c2)oc1C,4%,-1%,x,27%,x,x
CC1CC(C)CN(S(=O)(=O)c2ccc3c(c2)oc(=O)n3CC(=O)N(C)Cc2ccccc2)C1 (configuration not stated),2%,-14%,u,u,-79*,-28%
CC(C)c1ccc(NC(=O)CCCN2C(=S)NC(C)(C)CC2C)cc1 (configuration not stated),5%,17%,u,2%,-86*,-17%
Cc1ccc2c(c1)nnn2C1CCN(S(=O)(=O)c2ccc(C(=O)N(C)C3CCCCC3)cc2)CC1,7%,-7%,u,u,u,13µM*
O=C(Nc1cccc(C(=O)O)c1)/C(=C\c1ccco1)NC(=O)c1ccccc1,2%,u,3%,22%,1,11%
Cc1nc2cccnc2n1-c1cccc(C(=O)NCc2ccc(OC(C)C)cc2)c1,x,-16%,x,x,0,x
CCOC(=O)c1ccc(NCCc2ccc(OC)c(OC)c2)c(N)c1,2%,-1%,9.3µM*,u,25,11%
O=C(NC1CCN(Cc2ccccc2)CC1)c1ccccc1,-1%,0%,13%[0.00184 µM],-5%,-9,-1%
CCCOC1CCCN(C(=O)CCc2nnc(-c3ccc4c(c3)OCO4)o2)C1 (configuration not stated),2%,-7%,15%,13µM*,61,-5%
Cc1ccc2c(CC(=O)N3CCN(c4cccc(Cl)c4)CC3)coc2c1C,x,7%,x,x,8,x
COc1ccc(Br)cc1CN(C)C(C)C(=O)Nc1cccc(C(C)=O)c1 (configuration not stated),-6%,22µM*,u,u,-5,u
SMILES,SARS PLP yeast,Sm TGR block,Pf growth 48h,Pf growth 96h,HCMV inh,HCV inh
O=c1cc(O)c2c(=O)n(-c3ccccc3)c3ccccc3c2o1,9%,6%,33%,12µM*,-25,-1%
CC(=O)c1ccc(N(C(=O)c2csnn2)C(C(=O)NC2CCCC2)c2ccccc2)cc1 (configuration not stated),-1%,10%,-19%,18%,1,u
Cc1ccccc1OCC(=O)N/N=C/c1ccc([N+](=O)[O-])o1,15%,u,5.2µM*,2.1µM*,-86*,u
COc1ccc(-c2cn(CC[C@@H]3CC[C@H](NC(=O)Cc4ccccn4)[C@@H](CO)O3)nn2)cc1,x,x,x,x,13,x
CC(CN1C(C)CCCC1C)OC(=O)c1ccc(F)cc1 (configuration not stated),0%,9%,2%,u,-32,9%
COc1ccc(-n2c(C)nc3sc4c(c3c2=O)CCC4)cc1,-13%,0%,14%,4.7µM*,-2,0%
O=S(=O)(Cc1ccccc1)NCc1cccnc1,-7%,0%,1%,27%,-17,-6%
COc1ccc(Oc2ccc3c(C(F)(F)F)cc(C(F)(F)F)nc3n2)cc1,0%,19%,-5%,-29%,u,-13%
Cc1oc2ncn(C)c(=O)c2c1C(=O)NCc1ccccc1,x,0%,x,x,8,x
Cn1c(=NC(=O)CCl)sc2ccccc21,-7%,25µM*,u,5.2µM*,-99*,2µM*
O=C1C=CC(=O)N1N(c1ccccc1)c1ccccc1,-60%,2.5µM*,-10%,26%,3,9%
CCCN(C(=O)COC(=O)c1[nH]c(C)c(C(=O)OC)c1C)c1c(N)n(Cc2ccccc2)c(=O)[nH]c1=O,4%,-4%,15µM*,u,-24,u
Cc1c(-n2cc(C(=O)c3cc(Cl)ccc3O)cc(C#N)c2=O)c(=O)n(-c2ccccc2)n1C,-1%,-2%,0%,0%,27,-2%

# Screens deposited in PubChem BioAssay by National Center for Advancing Translational Sciences (NCATS).
